Laboratory results published in PubChem BioAssay (EPA / NIEHS).
Several values for one entry are separate records, joined by “and”; a condition that tells them apart may be missing. Equal entries are not always repeated. Activity calls are given as the source filed them. The calls were made as follows: active = hit-call score of the fitted dose curve at least 0.9, where 1 is the maximum; inactive = score below 0.9.

Experiment: ATG_AP_2_CIS: Attagene CIS-FACTORIAL HepG2 Assay for human Activator Protein 2 (AP-2) (AID 2282932)
Settings: HepG2 AP-2 cis-reporter, Attagene transcription factor profiling; actives raise or lower the signal
Method: ATG_CIS is a cell-based, multiplexed-readout assay that uses HepG2, a human liver cell line, with measurements taken at 24 hours after chemical dosing in a 24-well plate.ATG_AP_2_CIS is one of 52 assay component(s) measured or calculated from the ATG_CIS assay. It is designed to make measurements of mRNA induction, a form of inducible reporter, as detected with fluorescence intensity signals by Reverse transcription polymerase chain reaction (RT-PCR) and Capillary electrophoresis technology.Data from the assay component ATG_AP_2_CIS was analyzed into 1 assay endpoint. This assay endpoint, ATG_AP_2_CIS, was analyzed with bidirectional fitting relative to DMSO as the negative control and baseline of activity. Using a type of inducible reporter, measures of mRNA for gain or loss-of-signal activity can be used to understand the reporter gene at the transcription factor-level as they relate to the gene TFAP2A and TFAP2B and TFAP2D. Furthermore, this assay endpoint can be referred to as a primary readout, because this assay has produced multiple assay endpoints where this one serves a reporter gene function. To generalize the intended target to other relatable targets, this assay endpoint is annotated to the dna binding intended target family, where the subfamily is basic helix-turn-helix leucine zipper.
Human liver HepG2 cells are transiently transfected with multiple reporter transcription units (MRTUs) in 6-well plates using FuGene 6 reagent (Roche; 3 ml FuGene/1 mg DNA). The MRTU constructs are regulated by a cis-regulating element (promoter). […] A major difference between the CIS and TRANS system is that in CIS activities of endogenous TFs are measured, whereas the TRANS assay evaluates changes in activities of exogenous, chimeric NR-Gal4 proteins. […] At the end of 24 hour incubation, total RNA was isolated using TriZol reagent (Invitrogen). The isolated RNA is then reverse-transcribed using oligo(dT) primer and Mo-MLV reverse transcriptase (Invitrogen) with DNAse I (Ambion) treatment for 30 min. The one-tenth of the produced cDNA was amplified by PCR using Taq DNA polymerase (Invitrogen) and two reporter sequence-specific primers. The PCR products were fluorescently labeled by primer extension with 6-arboxyfluorescein (6-FAM) 5'-labeled reporter sequence-specific primer (2 min at 95 C, 20 s at 68 C and 10 min at 72 C) and these products were digested with 5U of HpaI (New England Biolabs) for 2h at 37 C. The fragments were purified using Qiaquick PCR columns (Qiagen), analyzed on an ABI 3130xL genetic analyzer (Applied Biosystems) with peak positions identified by using a set of X-rhodamine (ROX)-labeled MapMarker1000 molecular weight standards (BioVentures). The raw capillary electrophoresis data was processed using Attagraph software (Attagene).

| SMILES | outcome | AC50 |
| --- | --- | --- |
| O=NN1CCCCCCC1 | inactive |  |
| C=CC(=O)OCC(COC(=O)C=C)(COC(=O)C=C)COC(=O)C=C |  | 33.4 µM (active) |
| ClCCCCl | inactive |  |
| Clc1cc(C(Cl)(Cl)Cl)cnc1Cl | inactive |  |
| CCOC(=O)OC1=C(c2cc(C)ccc2C)C(=O)NC12CCC(OC)CC2 (stereo not given) | inactive |  |
| Cc1c([N+](=O)[O-])c(C)c([N+](=O)[O-])c(C(C)(C)C)c1[N+](=O)[O-] | inactive |  |
| c1ccc2c(c1)Oc1ccccc1O2 | inactive |  |
| O=C(O)C1(c2ccc3c(c2)OC[C@H](Cc2ccc(-c4ccccc4)cc2)[C@H]3O)CCCC1 | inactive |  |
| CCCCOC(C)=O | inactive |  |
| c1cc[c]([Sb]([c]2ccccc2)[c]2ccccc2)cc1 | inactive |  |
| O=c1[nH]c(=O)n(Cl)c(=O)n1Cl | inactive |  |
| O=[N+]([O-])c1ccc(Nc2ccccc2)cc1 | inactive |  |
| CCC[N+](CCC)(CCC)CCC | inactive |  |
| OC(Cc1ccccc1Cl)(Cn1cncn1)C1(Cl)CC1 (stereo not given) | inactive |  |
| CCCCC(CC)C(=O)Cl (stereo not given) | inactive |  |
| CN(C)C(=S)S | inactive |  |
| Clc1ccc(C(Cl)(Cl)Cl)cn1 | inactive |  |
| O=c1oc2ccccc2c(O)c1C(CC(O)c1ccc(-c2ccc(Br)cc2)cc1)c1ccccc1 (stereo not given) |  | 54.8 µM (active) and 48.2 µM (active) |
| OC(c1ccc(Cl)cc1)(c1ccc(Cl)cc1)c1cccnc1 | inactive |  |
| C[C@]12CC[C@@H](O)C[C@@H]1CC[C@@H]1[C@@H]2CC[C@]2(C)C(=O)CC[C@@H]12 | inactive |  |

| SMILES | outcome | AC50 |
| --- | --- | --- |
| Cc1cc(Cl)ccc1N | inactive |  |
| Cc1cc(SCc2sc(-c3ccc(C(F)(F)F)c(F)c3)nc2C)ccc1OCC(=O)O |  | 51.2 µM (active) |
| Cc1cc(-c2cc(C)c(N)c(C)c2)cc(C)c1N | inactive |  |
| CCOP(=S)(OCC)SCS(=O)(=O)C(C)(C)C | inactive |  |
| Clc1cccc(Cl)c1 | inactive |  |
| C=CC(Cl)CCl (stereo not given) | inactive |  |
| Cc1cc(C(C)(C)c2ccc(O)c(C)c2)ccc1O | inactive |  |
| CCCCS(=O)(=O)Cl | inactive |  |
| Cc1ccc2nc3sc(=O)sc3nc2c1 |  | 9.68 µM (active) |
| CCOc1cc(C=O)ccc1O | inactive |  |
| O=[N+]([O-])c1cccc2ccccc12 | inactive |  |
| N#Cc1ccc(Cl)cc1 | inactive |  |
| CC1(C)[C@H](/C=C2\CCSC2=O)[C@@H]1C(=O)OCc1coc(Cc2ccccc2)c1 | inactive |  |
| CCCCCCCCCCCCCCC(Br)C(=O)O (stereo not given) |  | 100 µM (active) |
| O=C(CCl)NCO | inactive |  |
| O=C(O)CC(O)(CC(=O)O)C(=O)O | inactive |  |
| Clc1cnc(Oc2ccc(Oc3ncc(Cl)cc3Cl)cc2)c(Cl)c1 | inactive |  |
| O=C(CBr)c1ccc(O)cc1 | inactive |  |
| Brc1ccc(Br)cc1 | inactive |  |
| O=S(=O)(F)C(F)(F)C(F)(F)C(F)(F)C(F)(F)F | inactive |  |
